Screens: PubChem BioAssay, several laboratories
FXIIa inh mix = human factor XIIa inhibitors, primary screen, biochemical, pooled compound mixtures, fluorogenic substrate; purified FXIIa; inhibition, % at 5 µM; hit rate 0.2% among 62,000
CatG inh = human cathepsin G inhibitors, primary screen, biochemical, pooled compound mixtures, AMC fluorescence; purified enzyme, AMC-tetrapeptide fluorescence; AID 581, 2007; inhibition, % at 5 µM (by protocol); P08311; hit rate 0.2% among 62,000;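 active = inhibition above 20% in each of the two mixture wells holding the compound; inactive = inhibition of 20% or less in either well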
FXIa mix inh = FXIa protease inhibitors in compound pools, primary screen, biochemical, 10-compound mixtures; purified FXIa, fluorogenic substrate, pooled mixtures; inhibition, % at 5 µM; hit rate 0.19% among 62,000;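 note: each value is inhibition by a whole ten-compound pool holding the compound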
C1s block = complement C1s protease inhibitors, primary screen, biochemical, 10-compound mixtures | mean inhibition % of two 10-compound mixtures (active compounds read high), % at 5 µM (by protocol) | purified C1s, fluorogenic AMC substrate, pooled mixtures | hit rate 0.16% among 62,000;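 active = inhibition above 20% in each of the two 10-compound mixture wells holding the compound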
ROCK2 blocker = inhibitors of human ROCK2 kinase, primary screen, biochemical, high-throughput, luminescence; hit rate 0.35% among 60,000; AID 604, 2007; purified ROCK2, Kinase-Glo ATP depletion luminescence; inhibition, % at 6 µM; Rho-associated protein kinase 2 (Homo sapiens), O75116;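 active = inhibition above the screen-wide mean inhibition plus 3 SD, cut at about 18% in these data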
PKA inh = inhibitors of human PKA kinase activity, primary screen, biochemical, ATP-depletion luminescence, Kemptide substrate; cAMP-dependent protein kinase catalytic subunit alpha (Homo sapiens), P17612; PKA Kemptide phosphorylation, Kinase-Glo ATP luminescence; inhibition, % at 6 µM; hit rate 0.1% among 65,000; AID 524, 2006;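 active = inhibition above the screen-wide mean inhibition plus 3 SD, cut at about 21% in these data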
Of the large screens only hits and unclear results are named; the others gave an inactive call. Hits are enriched below; roughly 0.78% of the tested compounds scored in any of these assays. Cut-off read from the data, not from the text of the source, unless noted: active = inhibition above about 20% (passing the limit was not always enough); inactive = the rest.

Clc1cccc(Cl)c1COc1ccccn1	FXIIa inh mix 30
c1ccc(OCCCc2nc(-c3ccncc3)no2)cc1	ROCK2 blocker 18
CCC(C)(C)n1nnnc1C(c1ccc(OC)c(OC)c1)N1CCN(c2ccc(F)cc2)CC1 (stereo unspecified)	FXIIa inh mix 48
Cc1ccccc1CS(=O)(=O)c1nnc([C@H](CC(C)C)NC(=O)OC(C)(C)C)o1	CatG inh 21
c1ccc(SCc2nc(-c3ccncc3)no2)cc1	none
O=S(=O)(Nc1ccc2nc(-c3ccc(Br)o3)[nH]c2c1)c1ccccc1	FXIIa inh mix 28
COC(=O)c1cccc2c1-c1ccccc1/C2=N/O	ROCK2 blocker 20
COC(=O)C1=C(C)N=C2SCCC(=O)N2C1c1ccc(C(=O)OC)cc1 (stereo unspecified)	none
COc1cc2nc(-c3cccs3)oc(=O)c2cc1OC	CatG inh 22
COc1ccc(C(=O)N2CCSC2=S)cc1OC	none
CC(=O)c1cn(CC(=O)NCc2ccc3c(c2)OCO3)c2ccccc12	C1s block 64
O=C1CC(N2CCN(c3ccc(Cl)c(Cl)c3)CC2)C(=O)N1 (stereo unspecified)	FXIIa inh mix 53
O=C(Oc1ccc2c(c1)OCC2=O)c1ccccc1	C1s block 43
Cc1ccc(NC(=O)c2nnn(-c3cc(C)cc(C)c3)c2N)cc1	none
Cc1cc(Oc2ccccc2)nc(OCC#N)n1	FXIIa inh mix 38
COc1ccc(-c2cc(N)n(S(=O)(=O)c3c(F)c(F)c(F)c(F)c3F)n2)cc1OC	none
COc1ccc(CNc2ccc3cn[nH]c3c2)c(OC)c1OC	none (no result: ROCK2 blocker, PKA inh)
CCN1C(=O)c2ccc(-c3nc4ccccc4c(=O)o3)cc2C1=O	CatG inh 39
COC(=O)c1ccc(C2C(C(=O)OCC(C)C)=C(C)N=C3SCCC(=O)N32)cc1 (stereo unspecified)	FXIa mix inh 29
c1coc(CNc2ncnc3sc4c(c23)CCCCC4)c1	ROCK2 blocker 18
COc1ccc(S(=O)(=O)n2nc(-c3cc(OC)c(OC)c(OC)c3)cc2N)cc1OC	FXIIa inh mix 21
COCCn1c(=S)[nH]c2ncccc2c1=O	FXIa mix inh 38
Nc1nc(-c2ccco2)nn1C(=O)CCc1ccccc1	none
Cc1cccc(-n2nnc(C(=O)Nc3ccc(F)cc3)c2N)c1	CatG inh 51
CCCn1c(NC(=O)c2cccc(S(=O)(=O)N3CCCC3)c2)nc2ccccc21	ROCK2 blocker 32
CSc1nc(C)cc(NC(N)=O)n1	none
C=CCN(C(=O)CNC(=O)c1ccco1)C(C(=O)NC1CCCCC1)c1ccccc1F (stereo unspecified)	none
Nc1nc2ccccc2n1C(=O)CCc1ccccc1	ROCK2 blocker 146
Cc1ccc2oc(=O)c3cnn(CC(=O)NC4CCCCC4C)c3c2c1 (stereo unspecified)	none
Cc1cc(C)nc(N2CCCC(C(=O)Nc3nc4ccc(S(C)(=O)=O)cc4s3)C2)n1 (stereo unspecified)	none
CC(=O)c1ccc(Cc2cnc(N)s2)cc1	FXIIa inh mix 21
CCN1C(=O)c2c(C)nc3ccccc3c2C1=O	none
COCCN(CCOC)S(=O)(=O)c1ccc(C(=O)Nc2nc(-c3ccncc3)cs2)cc1	ROCK2 blocker 19
Cc1nc(NCc2ccco2)c2c3c(sc2n1)CCC3	none
CCn1cc(SCC(=O)NCc2ccc3c(c2)OCO3)c2ccccc21	none
COc1cccc(NC(=O)Cc2ccccc2)c1	none
Cc1cc(C)c2[nH]c(=O)c(C(c3nnnn3C3CCCC3)N3CCOCC3)cc2c1 (stereo unspecified)	none
COC(=O)CSc1ccccc1C(=O)OC	none
COC(=O)c1[nH]c2cc(C)ccc2c1NC(=O)CN1CCN(C(=O)c2ccco2)CC1	none
Cc1cc(C)n(-c2nc3c(c(=O)n(Cc4ccc(Cl)c(Cl)c4)c(=O)n3C)n2C)n1	none
COCCNC(=O)CSc1nc2ccccc2c2nc(C)nn12	none
COc1ccccc1-c1cc(C(F)(F)F)nc(N2CCOCC2)n1	FXIa mix inh 22 (no result: ROCK2 blocker)
N#CCSc1nc2c(cc1C#N)CCCCCC2	none (no result: FXIIa inh mix, CatG inh, FXIa mix inh, C1s block)
Cc1ccc2[nH]c3c(NCc4ccco4)ncnc3c2c1	none
COc1cccc(-c2noc(-c3cccs3)n2)c1	FXIIa inh mix 31
Nc1nc2c(c3c1c(=O)oc1ccccc13)CCCCC2	none
